{
  "source": "PubChem BioAssay AID652208",
  "about": "(Broad Institute, 2013)",
  "note": "Results with a measured potency or affinity are listed apart. Activity calls are given as the source filed them.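 Rule for the calls: active = Loss of cell signal with fitted half-effect dose at or below twice the top valid tested dose; inconclusive = Poor fit, or flat fit from -70 to -30 percent; inactive = Half-effect above limit, rising signal, or flat within 30 percent.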",
  "data": [
    {"assay": "viability loss in HEK293T cells – cell-based, cherry-picks, cytotoxicity control for HIV Vif inhibitor project, dose response (AID 652208);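 note: 0% = median neutral control wells and -100% = median staurosporine control wells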", "details": "CellTiter-Glo luminescence, 24 h; series mostly up to 26 µM; activity change, negative = cytotoxicity: at the top concentration", "values": [
      {"compound": "CCN(CC)C(=O)c1sc2nc(-c3cccs3)cc(-c3cccs3)c2c1N", "activity change, negative = cytotoxicity": "-4.67% (inactive)"},
      {"compound": "C=CCn1c(O)c(C2=c3ccccc3=NC2=O)s/c1=N/c1nccs1", "activity change, negative = cytotoxicity": "-12.6% (inactive)"},
      {"compound": "CCOc1ccc(N2C(=O)/C(=C/c3cccs3)N(CC(=O)OC)C2=S)cc1", "activity change, negative = cytotoxicity": "-4.27% (inactive)"},
      {"compound": "CCCn1nnc(NC(=O)C(c2ccccc2)c2ccccc2)n1", "activity change, negative = cytotoxicity": "-16.2% (inactive)"},
      {"compound": "O=C1/C(=C/c2ccc(N3CCCC3)cc2)NC(=S)N1C1CC1", "activity change, negative = cytotoxicity": "3.52% (inactive)"},
      {"compound": "COc1ccc2c(CC(=O)Nc3ccccc3OC)coc2c1", "activity change, negative = cytotoxicity": "-3.21% (inactive)"},
      {"compound": "CC(C)C(NC(=O)c1ccccc1NC(=O)C(C)(C)C)C(=O)N1CCOCC1", "note": "(configuration not stated)", "activity change, negative = cytotoxicity": "5% (inactive)"},
      {"compound": "Cc1ccc(NC(=O)/C=C/c2ccco2)nc1", "activity change, negative = cytotoxicity": "-17.1% (inactive)"},
      {"compound": "COc1ccccc1N1C(=O)c2cccc3c(N(C)CCO)ccc(c23)C1=O", "activity change, negative = cytotoxicity": "0.642% (inactive)"},
      {"compound": "Cc1nc(C)n(CC(=O)N2CCCC(C(=O)c3ccc(C(F)(F)F)cc3)C2)n1", "note": "(configuration not stated)", "activity change, negative = cytotoxicity": "-0.546% (inactive)"},
      {"compound": "COc1ccccc1C(=O)COC(=O)C1(C)CC1(Cl)Cl", "note": "(configuration not stated)", "activity change, negative = cytotoxicity": "-0.825% (inactive)"},
      {"compound": "Cc1nnc2ccc(-c3cccc(NS(=O)(=O)c4cc(F)ccc4F)c3)nn12", "activity change, negative = cytotoxicity": "4.37% (inactive)"},
      {"compound": "CC(NC(=O)CSc1nc2c(c(C(F)(F)F)n1)CCc1ccccc1-2)c1ccccc1", "note": "(configuration not stated)", "activity change, negative = cytotoxicity": "-19.9% (inactive)"},
      {"compound": "Cc1cc(NS(=O)(=O)c2ccc(NC(=O)c3ccc(Cl)cc3Cl)cc2)no1", "activity change, negative = cytotoxicity": "0.157% (inactive)"},
      {"compound": "COc1cccc(-c2cc(NC=O)c3ncc(-c4cc(OC)c(OC)c(OC)c4)n3c2)c1", "activity change, negative = cytotoxicity": "-12.9% (inactive)"},
      {"compound": "CCCn1c(=N)c(C(=O)NCc2ccc3c(c2)OCO3)cc2c(=O)n3cccc(C)c3nc21", "activity change, negative = cytotoxicity": "-9.2% (inactive)"},
      {"compound": "CCOC(=O)C1=C(C)NC(=O)NC1", "activity change, negative = cytotoxicity": "4.76% (inactive)"},
      {"compound": "CN(C)c1ccc(C(O)Cc2nc3ccccc3n2C)cc1", "note": "(configuration not stated)", "activity change, negative = cytotoxicity": "-0.368% (inactive)"},
      {"compound": "Cc1cc(/C=C2\\NC(=S)N(C)C2=O)ccc1N1CCCC1", "activity change, negative = cytotoxicity": "3.57% (inactive)"},
      {"compound": "Oc1[nH]c(=S)sc1/C=C1\\C(c2ccccc2)=Nc2ccccc21", "activity change, negative = cytotoxicity": "4.54% (inactive)"},
      {"compound": "CCCCOc1ncnc2c1[nH]c1ccccc12", "activity change, negative = cytotoxicity": "-16.2% (inactive)"},
      {"compound": "O=C(COC(=O)c1ccccc1Br)NC1CCCC1", "activity change, negative = cytotoxicity": "-10.5% (inactive)"},
      {"compound": "CCc1nnc(NC(=O)c2sc3nc4cc(C)ccc4cc3c2N)s1", "activity change, negative = cytotoxicity": "3.92% (inactive)"},
      {"compound": "Cc1ccc(-n2nnc3c(=O)n(CC(=O)OCc4ccccc4)cnc32)cc1", "activity change, negative = cytotoxicity": "-0.069% (inactive)"},
      {"compound": "COc1ccc(-c2nc(-c3ccccn3)nc(N3CCN(C)CC3)c2C#N)cc1", "activity change, negative = cytotoxicity": "-3.84% (inactive)"},
      {"compound": "CCOC(=O)C1CCCN1C(=O)C1(NC(C)=O)CCCC1", "note": "(configuration not stated)", "activity change, negative = cytotoxicity": "5.09% (inactive)"},
      {"compound": "COc1c2ccoc2nc2c(OC)c(OC[C@@H](O)C(C)(C)O)ccc12", "activity change, negative = cytotoxicity": "8.74% (inactive)"},
      {"compound": "NC(=O)c1sc2nc(-c3ccccc3)ccc2c1N", "activity change, negative = cytotoxicity": "16% (inactive)"},
      {"compound": "COc1ccccc1C1C2=C(COC2=O)Nc2cc3c(cc21)OCO3", "note": "(configuration not stated)", "activity change, negative = cytotoxicity": "-19.8% (inactive)"},
      {"compound": "O=C(CCN1CCOCC1)Nc1ccc(Cl)cc1", "activity change, negative = cytotoxicity": "0.037% (inactive)"},
      {"compound": "CC(O)CN(C)CC/C=C1/c2ccccc2CSc2ccccc21", "note": "(configuration not stated)", "activity change, negative = cytotoxicity": "2.18% (inactive)"},
      {"compound": "Cc1cccc(C)c1NC(=O)COc1ccc2c(C)c(Cc3ccccc3)c(=O)oc2c1C", "activity change, negative = cytotoxicity": "6.84% (inactive)"},
      {"compound": "NCCCC[C@H](N[C@@H](CCc1ccccc1)C(=O)O)C(=O)N1CCC[C@H]1C(=O)O", "activity change, negative = cytotoxicity": "2.25% (inactive)"},
      {"compound": "Nc1nc(-c2ccc3ccccc3c2)cs1", "activity change, negative = cytotoxicity": "4.51% (inactive)"},
      {"compound": "Cc1nc(-c2ccccc2OC(F)(F)F)[nH]c(=O)c1Cl", "activity change, negative = cytotoxicity": "0.156% (inactive)"},
      {"compound": "CC1CN(S(=O)(=O)c2cccc(C(=O)N3CCC(C(N)=O)CC3)c2)CC(C)O1", "note": "(configuration not stated)", "activity change, negative = cytotoxicity": "5.09% (inactive)"},
      {"compound": "COc1ccc(CC(=O)OCC(=O)Nc2cccc(Br)c2)cc1", "activity change, negative = cytotoxicity": "4.24% (inactive)"}
    ]}
  ]
}
